{"source": "PubChem BioAssay (NCI)", "note": "“And” between values parts separate entries of the source, which are not always exact repeats. Equal entries are not always repeated. This is part of a sample that, as a whole, favours compounds with a hit. Of some 83,000 tested, about 20% had one in any assay.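 Compound tested at a single concentration for 48 hours in 96-well plates; a percent growth value below 10 was scored as active.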 The source made the active and inactive calls.", "data": [{"test_system": "CAKI-1 renal", "assay": "NCI-60 one-dose screen, 48 h (100 = growth as untreated, 0 = no growth, -100 = all killed)", "conditions": "10 µM unless noted", "procedure": "Growth inhibition of the CAKI-1 human tumor cell line is measured as a screen for anti-cancer activity. Cells are grown in 96 well plates and exposed to the test compound for 48 hours. Compounds are tested at a single concentration, which is 10^-5 M for most compounds. The reported endpoint is percent growth (GI% or GIPRCNT), where numbers from 0 - 100% represent growth inhibition, and numbers from -100% - 0 represent cell death. For example, a value of 40 represents 60% growth inhibition. A value of 0 means no net growth occurred over the course of the experiment. A value of -40 indicates 40% of cells at the beginning of the experiment died by the end of the experiment. A value of -100 means all cells are dead at the end of the experiment.\nNCI-60 Human Tumor Cell Lines Screen was performed using the standard one-dose NCI protocol, which is described in more detail at https://dtp.cancer.gov/discovery_development/nci-60/default.htm.\nCompounds with GIPRCNT values below 10 were considered active. Activity score was based on GIPRCNT using the following formula: […]\nScore is 0 for GIPRCNT values of 100 or above, 50 for GIPRCNT values of 0, and 100 for GIPRCNT values of -100.", "values": [{"smiles": "Cn1cc(-c2cc(N)n3nc(-c4c[nH]c5ccccc45)cc3n2)c2cc(F)ccc21", "growth": "77.5% (inactive)"}, {"smiles": "COc1cc(C=O)ccc1Oc1nc(Nc2ccc(F)cc2)nc(N(C)C)n1", "growth": "69.2% (inactive) and 58.3% (inactive)"}, {"smiles": "Nc1cc2ccccc2c(=O)n1NC(=O)c1ccccc1", "growth": "83.8% (inactive)"}, {"smiles": "CC1=C(C(=O)Nc2ccccc2)C(c2cccc3ccccc23)n2c(nc3ccccc32)N1", "note": "(stereo not given)", "growth": "5.8% (active)"}, {"smiles": "COC(=O)c1cc(C(=O)CBr)n2c1ccc1c3ccccc3ccc12", "growth": "54% (inactive)"}, {"smiles": "CN1CCN(C(=O)Oc2cc3c(c4ccccc24)[C@H](CCl)CN3C(=O)c2cc3cc(OCCCN4CCC4)ccc3[nH]2)[C@H]2CSSC[C@H]21", "growth": "6.04% (active)"}, {"smiles": "Cc1cc(C(NC(=O)CCCCCNc2cccc3c2C(=O)N(C2CCC(=O)CC2=O)C3=O)c2cccc(N(C)C)c2)c(O)c2ncccc12", "note": "(stereo not given)", "growth": "19.4% (inactive)"}, {"smiles": "COc1cc(CNC(=O)C[C@H](C)CCC=C(C)C)ccc1OCc1cn(-c2ccc(Cl)cc2Cl)nn1", "growth": "31.8% (inactive)"}, {"smiles": "CC1=C(C)C(=O)C(NCCN2CCOCC2)=C(Br)C1=O", "growth": "45.3% (inactive)"}, {"smiles": "CCCCNc1ccc2c3c(cccc13)C(=O)N(NCC(O)COc1ccc3c(C)cc(=O)oc3c1)C2=O", "note": "(stereo not given)", "growth": "85.6% (inactive)"}, {"smiles": "CCCCCCCOc1ccc(S(=O)(=O)Nc2ccc(C)c(F)c2C(=O)O)cc1", "growth": "93% (inactive)"}, {"smiles": "c1n[nH]cc1-c1nc2ccc3[nH]ncc3c2c2c1CC1(CC2)COC1", "growth": "12.3% (inactive)"}, {"smiles": "Cc1cccc(/C=C/c2ccc(NC(=S)NCCCCN(C)C)cc2)c1", "growth": "-89.6% (active)"}, {"smiles": "COc1ccc(NC(=O)Cn2c(/C=C/c3cccc(Br)c3)nc3ccccc3c2=O)cc1", "growth": "55.7% (inactive)"}, {"smiles": "O=C(NC(=S)N1CCN(c2ncnc3c2cnn3-c2ccccc2)CC1)c1ccc(Br)cc1", "growth": "47.8% (inactive)"}, {"smiles": "C/C(=N\\Nc1ccc(C(=O)O)cc1)c1cnn(-c2cc(=O)[nH]c3ccc(C)cc23)c1C", "growth": "89.7% (inactive)"}, {"smiles": "Cc1ccccc1Nc1nnc(-c2c[nH]c3ccccc23)o1", "growth": "29.4% (inactive)"}, {"smiles": "CCCCNc1ccc2c3c(cccc13)C(=O)N(c1cccc(-c3nn(-c4ccccc4)cc3-c3nc4ccccc4s3)c1)C2=O", "growth": "82.2% (inactive)"}, {"smiles": "O=C(NC(=S)N1CCN(c2ncnc3c2cnn3-c2ccccc2)CC1)c1ccc(F)cc1", "growth": "84.8% (inactive)"}, {"smiles": "O=C(Nc1ccc(-c2ccc3c(c2)NC(=O)/C3=C\\c2ccc[nH]2)cc1)Nc1ccc(Cl)c(C(F)(F)F)c1", "growth": "39.3% (inactive)"}, {"smiles": "CCN(C(=O)CN1C(=O)/C(=C/c2ccco2)SC1=S)C1CCS(=O)(=O)C1", "note": "(stereo not given)", "growth": "91.4% (inactive)"}, {"smiles": "Fc1ccccc1CNc1nc(SCCN2CCOCC2)nc2c1cnn2CC(Cl)c1ccc(Br)cc1", "note": "(stereo not given)", "growth": "27% (inactive)"}, {"smiles": "N#Cc1cc(-c2ccc3ncnc(N4CCc5cc(F)c(Cl)cc54)c3c2)cnc1N", "growth": "19.8% (inactive)"}, {"smiles": "COc1ccc(-c2nc3ccc(-c4nnc(SCc5ccccc5)o4)cc3[nH]2)cc1OC", "growth": "16.2% (inactive)"}, {"smiles": "NS(=O)(=O)c1ccc(Nc2nc(SCC(=O)c3ccc(F)cc3)nc3ccccc23)cc1", "growth": "47.3% (inactive)"}, {"smiles": "O=c1[nH]c2ccccc2cc1COc1ccc(Nc2nccc(-c3ccc(Cl)cc3)n2)cc1", "growth": "87.5% (inactive)"}, {"smiles": "CS(=O)(=O)c1ccc(-n2nc(C(=O)NCc3ccccc3)cc2-c2ccc(Cl)cc2)cc1", "growth": "76.1% (inactive)"}, {"smiles": "FC(F)(F)c1cc2c(Cl)ncnc2n1CCN1CCOCC1", "growth": "75% (inactive)"}, {"smiles": "O=C(N/N=C/c1ccc(Br)o1)c1[nH]c2ccc(Br)cc2c1-c1ccccc1", "growth": "2.87% (active)"}, {"smiles": "COc1ccc2[nH]c(O)c(N=Nc3nc(-c4ccc(Br)cc4)cs3)c2c1", "growth": "2.6% (active)"}, {"smiles": "Cc1nn(-c2ccccc2)c2nc(C)n(CC(=O)N/N=C/c3ccccc3O)c(=O)c12", "growth": "22.6% (inactive)"}, {"smiles": "CC1CCc2c(sc3nc(SCC(=O)c4cccc(Br)c4)n(-c4ccccc4)c(=O)c23)C1", "note": "(stereo not given)", "growth": "6.39% (active)"}, {"smiles": "NS(=O)(=O)c1cccc(Nc2nc(SCC(=O)c3ccc(F)cc3)nc3ccccc23)c1", "growth": "21.9% (inactive)"}, {"smiles": "CC[C@@]12CC(C(=O)OC)=C3Nc4cc5c(cc4[C@@]34CCN(C[C@H]3O[C@H]31)[C@@H]24)[C@@H]1[C@H](O5)[C@@H](O)[C@@]2(CC)CC(C(=O)OC)=C3Nc4cc(O)ccc4[C@@]34CCN1[C@@H]24", "growth": "-55.8% (active)"}, {"smiles": "COc1ccc(NC2=C(I)C(=O)C(C)=C(C)C2=O)cc1", "growth": "29.1% (inactive)"}, {"smiles": "Clc1ccc2c(NCCNC34CC5CC(CC(C5)C3)C4)ccnc2c1", "growth": "-80.8% (active)"}, {"smiles": "CC[C@]12C=CCN3CC[C@@]4(c5ccc(OC)cc5N(C)[C@H]4[C@@](O)(C(=O)OC)[C@@H]1OC(=O)CCCC[P+](c1ccc(F)cc1)(c1ccc(F)cc1)c1ccc(F)cc1)[C@@H]32", "growth": "73.2% (inactive)"}, {"smiles": "COc1cc(C2CC(c3ccc(F)cc3)=Nc3c(N)nc(N)nc3N2)ccc1Oc1nc(Nc2ccc(F)cc2)nc(N(C)C)n1", "note": "(stereo not given)", "growth": "40.5% (inactive)"}, {"smiles": "Cc1ccc(N=Nc2c(N)nn3c(-c4cc5cc(Br)ccc5oc4=O)ccnc23)cc1", "growth": "80.8% (inactive)"}, {"smiles": "N/C(=N\\c1nc2ccc([N+](=O)[O-])cc2s1)NC(=O)Nc1ccccc1Cl", "growth": "43.1% (inactive)"}]}]}
